Screening results deposited in PubChem by National Center for Advancing Translational Sciences (NCATS).
Anesthetic bind = binds horse apoferritin like a general anesthetic; P02791; apoferritin/1-aminoanthracene competitive binding, fluorescence; Potency, µM (titrated, usually from 77.5 µM), for the others: at the top dose activity change, negative = displacement, usual class: inhibitors; 0.074% of 350,000 active; active = well fitted inhibition curve with a large enough effect; inconclusive = small, poorly fitted or top-dose-only effect; inactive = no such curve, though single readings can be large or run the other way; also: potency is read from the fitted curve at half-maximal effect; % is scaled to controls: 0 for no effect and ±100 for the full control effect; nearly all actives have a fitted effect of over 20% in size
Target sequence (P02791 2-175 limits assumed): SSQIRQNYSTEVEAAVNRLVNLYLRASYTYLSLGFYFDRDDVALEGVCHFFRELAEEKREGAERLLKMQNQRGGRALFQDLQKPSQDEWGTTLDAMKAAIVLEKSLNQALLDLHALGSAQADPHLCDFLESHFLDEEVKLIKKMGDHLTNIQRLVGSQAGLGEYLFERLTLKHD
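Read-out: endpoint 1-AMA fluorescence, excitation 380 nm and emission 535 nm, after compounds sit 10 min at room temperature with 10 uM horse-spleen apoferritin in 50% saturated 1-AMA/PBS. Values come from four-parameter Hill fits.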
D2 ag-1 = D2 dopamine receptor (human) agonism. HEK293 T-REx D2 cells, calcium flux agonist mode. 0.53% of 340,000 active. activation, % at 2 µM. AID 485358;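 active = activation over 3 SD above normal in the single-dose calcium agonist read, cut at about 30% in these data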; also: 0% is about no effect
Target sequence (P14416 whole entry, looked up): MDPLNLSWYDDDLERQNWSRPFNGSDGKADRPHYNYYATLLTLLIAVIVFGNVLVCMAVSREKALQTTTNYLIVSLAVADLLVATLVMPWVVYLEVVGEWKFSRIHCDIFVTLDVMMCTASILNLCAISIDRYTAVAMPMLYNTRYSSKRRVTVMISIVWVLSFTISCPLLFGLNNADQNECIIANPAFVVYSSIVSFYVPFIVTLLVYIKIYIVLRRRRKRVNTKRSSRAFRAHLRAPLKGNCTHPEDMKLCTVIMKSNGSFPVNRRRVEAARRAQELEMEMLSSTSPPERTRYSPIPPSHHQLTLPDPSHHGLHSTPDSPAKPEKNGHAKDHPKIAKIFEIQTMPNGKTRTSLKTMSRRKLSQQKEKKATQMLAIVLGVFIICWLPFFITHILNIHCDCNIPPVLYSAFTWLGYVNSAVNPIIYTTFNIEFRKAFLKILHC
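Agonism scored from kinetic calcium signal (1 read/sec, 180 s) following compound pin transfer, after a 10 s baseline. Cells: HEK293 Trex line expressing inducible D2 receptor coupled to calcium, dye-loaded after overnight culture at 30 C.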
D2 ag-2 = agonists of human D2 dopamine receptor (beta-arrestin) | P14416 | DiscoveRx PathHunter D2 beta-arrestin, luminescence, 90 min; 100% = 57 uM dopamine signal | activation, % (concentration not given with the values) | 0.084% of 360,000 active | AID 624465; in the data active = activation above about 40%; inconclusive = between about 15% and that limit
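DiscoveRx PathHunter D2 beta-arrestin cells (2,100/well) attached overnight, then compound-stimulated 90 min at 37 C in HBSS/10 mM HEPES/0.1% Tween-20 buffer; beta-galactosidase complementation read by luminescence after 1 h at ambient temperature. Dopamine 57 uM final (EC100) as control.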
D2 antag = antagonists of human D2 dopamine receptor | HEK293 TREx D2 cells, calcium flux, dopamine EC80 | 2% of 340,000 active | P14416 | inhibition, % at 10 µM; in the data active = inhibition above about 30%; inactive = below that, where a call was filed; also: 0% is about no effect
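Calcium mobilization kinetics were recorded at 1 s intervals in tetracycline-induced HEK293 T-REx D2 cells, first for 180 s after compound addition and then 180 s after EC80 dopamine.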
D2 PAM-1 = D2 dopamine receptor (human) potentiation; potentiation, % at 10 µM; AID 485347; HEK293 T-REx D2, calcium flux, EC20 dopamine potentiation; P14416; 0.34% of 340,000 active;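 active = potentiation over 3 SD above the plate norm, cut at about 30% in these data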; also: 0% is about no effect
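Tetracycline-induced HEK293 T-REx cells force-coupled to calcium signalling expressed D2; compounds were pin-added after a 10 s baseline, read kinetically 180 s, then an EC20 dopamine challenge followed with a further 180 s calcium read.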
D2 PAM-2 = positive allosteric modulators of human D2 dopamine receptor; 0.23% of 360,000 active; DiscoveRx D2 beta-arrestin cells, luminescence, 90 min; 100% = 57 uM dopamine signal; AID 624464; potentiation, % (test concentration not listed); in the data active = potentiation above about 50%; inconclusive = mostly about 30% to 49%
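PathHunter D2 cells, attached overnight at 37 deg C, received compound in DMSO plus dopamine at EC20 (50 nM final) for 90 min at 37 deg C. Beta-arrestin recruitment was read as luminescence after 1 h with detection reagent at ambient temperature.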
The depositor's hits bear a star; ? = inconclusive; . = no result given. A selection: hits, their analogues and other compounds. The true share with any hit is near 2.5%.

SMILES	Anesthetic bind	D2 ag-1	D2 ag-2	D2 antag	D2 PAM-1	D2 PAM-2
CC1(C)C(=O)OC(C(=O)c2ccc(C(C)(C)C)cc2)C(C)(C)C1=O (configuration not stated)	20µM*	0	0	-12	1	-6
COc1ccc(/C=C/C(=O)c2ccc(Cl)s2)cc1O	?	1	-5	37*	-3	2
Cc1cc(/C=C2\SC(=Nc3ccc(F)cc3)NC2=O)c(C)n1-c1ccc(S(N)(=O)=O)cc1	-23%	2	-2	38*	0	-6
Cc1cc(C)n(-c2ccc(C(=O)O)cc2)n1	-5%	0	-6	-2	-5	-12
Cc1cc(=O)oc2cc(OCC(=O)NC3CCCC3)ccc12	-12%	0	1	-24	31*	-2
O=S(=O)(NCC1NCCc2ccccc21)c1ccccc1 (configuration not stated)	-18%	-1	-1	3	-6	-9
CC(C)(C)c1ccc(Oc2ccc(NC(=O)c3cccs3)cn2)cc1	-17%	9	2	-1	31*	1
CCOC(=O)c1c(C)n(-c2ccc(OC)cc2)c2ccc(O)c(CN(C)C)c12	-4%	1	-2	-2	6	-21
O=C(O)CCS(=O)(=O)Cc1ccccc1Cl	-8%	1	1	1	8	-6
COc1ccc(C2N(C(=O)C(F)(F)F)C(C)CN2S(=O)(=O)c2ccc(C)cc2)cc1 (configuration not stated)	2%	1	1	35*	-9	-6
Cc1ccccc1NC1=NC(=S)N(CC(N)=O)C12CCOC(C)(C)C2 (configuration not stated)	3%	1	-3	44*	-8	-6
O=C(Nc1ccccc1)c1cc(C2CCCCN2C(=O)c2cccs2)on1 (configuration not stated)	.	.	-4	.	.	-15
Cc1onc(C(=O)Nc2sc3c(c2C#N)CCCC3)c1[N+](=O)[O-]	?	37*	-1	-3	-31	-1
CCOC(=O)C1C(=O)C=C(c2ccc(C)cc2)CC1c1ccccc1 (configuration not stated)	?	.	-2	.	.	-9
CC(Sc1nccn1C)C(=O)Nc1ccc(Cl)cn1 (configuration not stated)	.	0	5	49*	-2	-6
CSc1ccc(/C=N/Nc2nc(C)cc(=O)[nH]2)cc1	-7%	0	0	6	6	-4
CC(=O)Nc1ccc(NC(=O)c2cc(-c3ccc4c(c3)OCCO4)on2)cc1	-2%	-2	.	.	9	.
O=[N+]([O-])c1cc([N+](=O)[O-])c2cc3ccccc3nc2c1	-11%	7	4	0	14	28
COC(=O)c1sccc1NC(=O)Nc1ccc(Cl)c(Cl)c1	-6%	0	5	44*	-6	-15
CCOC(=O)N1CCC(NC(=O)CCC(=O)N2CCOc3ccccc32)CC1	-5%	0	-3	-4	26	1
COc1ccc(S(=O)(=O)O/N=C2\CCSc3ccc(C)cc32)cc1	0%	0	12	-4	3	72*
CC1(C)Oc2ccc(C(=O)NC3CCCC3)cc2N(CC(=O)NC2CCCCC2)C1=O	-8%	1	-3	52*	-21	-19
Cc1nn(Cc2ccc(F)cc2Cl)c(C)c1[N+](=O)[O-]	?	-1	2	-18	-4	-3
CN1/C(=C/C=N/n2cnnc2)C(C)(C)c2ccccc21	-5%	-1	0	56*	.	2
CCN(CC)C(=O)CSc1nc(N)c(-c2ccccc2)c(=O)[nH]1	-2%	-2	-1	3	4	-2
SMILES	Anesthetic bind	D2 ag-1	D2 ag-2	D2 antag	D2 PAM-1	D2 PAM-2
CN1/C(=C\C(=O)COC(=O)CNC(=O)c2ccccc2F)C(C)(C)c2ccccc21	-12%	-1	-3	-27	-19	-9
Cc1ccc(S(=O)(=O)N2CCCCC2)cc1NC(=O)Cc1c[nH]c2ccccc12	-15%	0	0	-7	-4	-2
COc1ccccc1-c1cc(C(=O)NC(C)c2ccccc2)no1 (configuration not stated)	-14%	1	-1	61*	-26	-16
CCOC(=O)C1C(=O)C=C(/C=C/c2ccc(N(C)C)cc2)CC1c1ccccc1 (configuration not stated)	0%	52*	1	33*	-10	4
COc1ccc(C(=O)Nc2cc(OC)cc3cccnc23)cc1	-6%	2	-2	-16	-4	-13
CC1Sc2ccc(S(=O)(=O)N3CCC(C(=O)Nc4cccc(Cl)c4)CC3)cc2NC1=O (configuration not stated)	-14%	1	3	69*	-22	-37
C[C@H](CO)N1C[C@H](C)[C@@H](CN(C)CC2CCCCC2)Oc2c(NS(=O)(=O)c3ccccc3)cccc2C1=O	.	.	-2	.	.	-4
CC(=O)NC(c1cccc(F)c1)c1nc(-c2ccccc2C)cs1 (configuration not stated)	.	.	-3	.	.	-5
Cc1cc(NC(=O)Nc2cc(Cl)ccc2C)no1	-15%	.	-6	.	.	?
CCN(CC)C(=O)C1CCCN(Cc2ccccc2C(F)(F)F)C1 (configuration not stated)	-1%	-1	0	3	-11	-5
COc1ccc(N(C)S(=O)(=O)c2cccc(C(=O)Nc3ccc4c(c3)OCCO4)c2)cc1	-2%	2	1	17	-7	9
O=C(Nc1ccc(C(F)(F)F)cc1Cl)c1ccc(Cn2cc(Br)cn2)o1	?	2	2	37*	-22	-6
CCCNC(=O)COc1ncnc2sccc12	-8%	2	7	33*	14	7
O=C(Cn1ccc(=O)[nH]c1=O)c1ccc([N+](=O)[O-])o1	.	.	47*	.	.	6
NS(=O)(=O)c1ccc(NC(=O)CSc2nc3ccccc3n2-c2ccccc2)cc1	5%	-2	4	31*	15	3
Cc1ccc(CCNC(=O)c2ccc(CS(=O)(=O)c3ccccc3C)o2)cc1	-6%	0	-2	-10	47*	-15
CC1(C)CC(=O)c2c(oc3c(Cl)cc(NS(=O)(=O)c4ccc(Br)cc4)cc23)C1	2%	1	.	.	-3	.
CCCc1nc(SCC(=O)O)c2sc(=S)n(-c3ccccc3)c2n1	-8%	.	3	.	.	-3
